LASV entry inh – Lassa virus entry inhibition; Lassa virus pseudotype entry inhibition, cell reporter; 1.2% of 300,000 active; Potency, µM (titrated, usually from 37.9 µM), for the others: at the top dose activity change, negative = inhibition, hits mostly inhibitors; calls by dose curve; tested in HEK293 cells; also: potency is read from the fitted curve at half-maximal effect; nearly all actives have a fitted effect of over 50% in size
Giardia FBPA inh-1 – inhibitors of Giardia lamblia fructose-1,6-bisphosphate aldolase; Potency, µM (series often up to 59.6 µM), without a hit: at the top dose activity, negative = inhibition, usual class: inhibitors; A8B2U2; 0.71% of 290,000 active; AID 2451; purified Giardia FBPA; also: potency is read from the fitted curve at half-maximal effect; nearly all actives have a fitted effect of over 55% in size
Target sequence (A8B2U2 whole entry, looked up): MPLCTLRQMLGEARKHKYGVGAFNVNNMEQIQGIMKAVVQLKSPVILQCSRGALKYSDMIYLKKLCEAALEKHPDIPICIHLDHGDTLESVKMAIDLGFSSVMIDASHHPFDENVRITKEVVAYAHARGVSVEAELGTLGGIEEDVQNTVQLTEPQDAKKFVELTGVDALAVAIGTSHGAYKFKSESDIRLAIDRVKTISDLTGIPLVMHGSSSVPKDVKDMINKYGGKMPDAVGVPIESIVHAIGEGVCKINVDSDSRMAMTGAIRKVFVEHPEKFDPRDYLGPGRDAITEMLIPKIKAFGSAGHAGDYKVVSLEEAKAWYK
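Giardia FBPA (40 nM reagent) was preincubated 10 min at RT with compound (up to 57.5 uM final), then substrate plus GAPDH/TPI/NAD/arsenate coupling system with diaphorase/resazurin was added; resorufin fluorescence (525/598 nm) was read after 20 min.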
FMDV inh – antivirals against foot and mouth disease virus. 1.2% of 410,000 active. AID 1159524. FMDV antiviral cell-based qHTS. Potency, µM (top dose mostly 57.9 µM), for inactives: top-dose activity change, negative = inhibition, usual class: inhibitors; calls by dose curve; tested in HEK293T cells; also: read-out not given here; potency is read from the fitted curve at half-maximal effect; nearly all actives have a fitted effect of over 45% in size
Marburg entry inh – blocks Marburg virus binding to or entry into cells; 1.8% of 300,000 active; Marburg virus pseudotyped entry inhibition, cell reporter; Potency, µM (series often up to 37.8 µM), for the others: top-dose activity change, negative = inhibition, usual class: inhibitors; AID 540276; calls by dose curve; tested in HEK293 cells; also: potency is read from the fitted curve at half-maximal effect
HCV inh – inhibitors of hepatitis C virus infection. Huh7.5.1 HCVcc-Cre infection, luciferase reporter, 44 h. Potency, µM (highest dose often 41.8 µM), without a hit: at the top dose activity change, negative = inhibition, hits mostly inhibitors. 3.4% of 340,000 active; also: potency is read from the fitted curve at half-maximal effect
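Seed cells (1,000/well) for 4 h; treat with compound and infect with HCVcc-Cre, moi about 0.5. Incubate 44 h, then detect luciferase activity.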
HCMV antiviral – inhibitors of human cytomegalovirus | HFF cells, HCMV-luciferase reporter, 72 h; hits give low values | activity change, negative = inhibition, % at 57.5 µM | 4.5% of 410,000 active | AID 1259415; in the data active = activity change below about -60%; inconclusive = no clear call, values can overlap the other calls; inactive = above about -39%
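Steps: HFFs plated, 16 h 37C; compounds added; HCMV-luciferase added to MOI 1 PFU/cell; 72 h 37C; OneGlo reagent, 5 min room temperature; luminescence read, normalized to controls.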
Giardia growth – inhibitors of Giardia lamblia growth | AID 2785 | 5% of 1,500 active | Potency, µM (highest dose often 57.5 µM), without a hit: top-dose activity change, negative = inhibition, usual class: inhibitors | shares compounds with Giardia FBPA inh-1 | Giardia lamblia trophozoite growth inhibition;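 also: potency is read from the fitted curve at half-maximal effect; trophozoites exposed to compound for 48 h at 37 °C; nearly all actives have a fitted effect of over 70% in size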
Mammal cell tox – mammalian cytotoxicity of Giardia aldolase inhibitor hits | shares compounds with Giardia FBPA inh-1 | AID 2786 | 4% of 1,500 active | Potency, µM (top dose mostly 57.5 µM), without a hit: at the highest dose viability change, negative = toxicity, usual class: inhibitors | mammalian cell viability counter-screen, qHTS;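 also: Chinese hamster ovary cells used as mammalian cytotoxicity surrogate; viability measured as cellular ATP by luminescence; potency is read from the fitted curve at half-maximal effect; compound exposure lasted 48 h before reading; nearly all actives have a fitted effect of over 60% in size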
Giardia FBPA inh-2 – confirmation of Giardia fructose-bisphosphate aldolase inhibitors | shares compounds with Giardia FBPA inh-1 | purified Giardia aldolase enzyme activity, qHTS | Potency, µM (top dose mostly 57.5 µM), inactives show at the top dose activity change, negative = inhibition, actives largely listed as inhibitors | 5% of 1,500 active | AID 2787; also: potency is read from the fitted curve at half-maximal effect; nearly all actives have a fitted effect of over 45% in size
Rabbit aldolase – selectivity test for Giardia aldolase inhibitors: rabbit aldolase; shares compounds with Giardia FBPA inh-1; Rabbit muscle FBPA enzyme inhibition, selectivity counter-screen; Potency, µM (doses to about 57.5 µM), for inactives: top-dose activity, negative = inhibition, actives largely listed as inhibitors; 4% of 1,500 active; AID 2794; also: potency is read from the fitted curve at half-maximal effect; nearly all actives have a fitted effect of over 60% in size
Target sequence (P00883 whole entry, looked up): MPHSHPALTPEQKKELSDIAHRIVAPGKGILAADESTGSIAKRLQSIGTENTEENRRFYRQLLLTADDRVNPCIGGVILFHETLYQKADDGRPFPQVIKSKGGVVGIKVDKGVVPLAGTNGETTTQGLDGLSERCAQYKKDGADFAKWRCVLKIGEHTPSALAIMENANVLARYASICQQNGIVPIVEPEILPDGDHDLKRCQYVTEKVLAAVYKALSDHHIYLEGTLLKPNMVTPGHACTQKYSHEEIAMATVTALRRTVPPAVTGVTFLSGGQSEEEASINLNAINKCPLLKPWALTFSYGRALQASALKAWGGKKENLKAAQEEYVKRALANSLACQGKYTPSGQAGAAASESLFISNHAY
GAPDH coupling – GAPDH inhibition flagged for Giardia aldolase hits; shares compounds with Giardia FBPA inh-1; 6% of 1,500 active; Potency, µM (titrated, usually from 57.5 µM), for the others: at the top dose activity change, negative = inhibition, usual class: inhibitors; GAPDH coupling enzyme counterscreen, biochemical, qHTS; also: potency is read from the fitted curve at half-maximal effect; nearly all actives have a fitted effect of over 55% in size
Starred values were filed as active, the others as inactive; u = inconclusive; x = no result given; [ ] = another dose, or the depositor's remark. Rows were chosen to be rich in hits. Some 8.3% of all compounds tested hit in one or more screens of this group. Unless noted, calls follow the shape of the dose curve; as a rule, active = well fitted curve in the direction sought with a large enough effect; inconclusive = small, poorly fitted or top-dose-only effect, or another doubt; inactive = no such curve, though single readings can be large; an effect the other way counts as inactive or inconclusive. % is scaled to controls: 0 for no effect and ±100 for the full control effect.

SMILES | LASV entry inh | Giardia FBPA inh-1 | FMDV inh | Marburg entry inh | HCV inh | HCMV antiviral | Giardia growth | Mammal cell tox | Giardia FBPA inh-2 | Rabbit aldolase | GAPDH coupling
CCNc1nc(C(=O)O)nc(N2CCOCC2)n1 | 10% | 22µM* | 8% | 1% | 21% | -20 | 18%[10.4 µM] | 4% | -5% | 1% | 8%
COC1C(O)C(C)O[C@@H](OC2CC[C@@]3(C)C4CC[C@]5(C)C(C6=CC(=O)OC6)CC[C@@]5(O)C4CC[C@@H]3C2)C1O (some centres undefined) | x | 1% | u | x | x | x | x | x | x | x | x
CCN1C(=O)c2ccccc2S(=O)c2ccc(C(=O)N3CCN(c4cccc(C)c4)C(C)C3)cc21 (centres undefined) | u | x | u | -5%[46.1 µM] | x | -27 | x | x | x | x | x
O=C(NNC(=O)c1cnccn1)c1ccc(Cl)cc1 | u | 13µM* | 7% | u | 4% | -6 | -5%[10.4 µM] | -4% | -5% | 5% | 3%
O=C(Nc1nnc(-c2cccs2)o1)c1ccc(S(=O)(=O)N2CCOCC2)cc1 | -8% | 14µM* | -14% | u | -24% | -84* | -3%[10.4 µM] | -10% | -6% | -1% | -9%
COc1cccc(CNc2ccccn2)c1O | -6%[46.1 µM] | 12% | 16% | u | 3% | 27 | x | x | x | x | x
COc1ccc(C(=O)CN2C(=O)N(c3ccc(C(C)=O)cc3)S(=O)(=O)c3ccccc32)cc1 | u | x | -10% | x | x | 18 | x | x | x | x | x
CCN(CC)C(=O)CSc1n[nH]c(=S)n1N | x | 7.1µM* | -16% | x | -9% | -14 | -18%[38.3 µM] | -11% | -30% | -19% | -19%
C[C@H]1C[C@@H](C)O[C@@]2(C1)C(=O)N(Cc1ccc(F)cc1)c1ccccc12 | x | x | x | 28%[14.2 µM] | x | x | x | x | x | x | x
C=CCNC(=S)N/N=C1\CCS(=O)(=O)c2ccccc21 | x | 7.1µM* | 2% | x | 9% | 21 | -19% | 12% | 12% | 8% | 5%
CC(=O)Nc1cccc(NC(=O)C2(c3cccs3)CCOCC2)c1 | 21%[46.1 µM] | x | 0% | x | x | 29 | x | x | x | x | x
Cc1ccc(C(=O)NNC(=S)NC(=O)c2ccc(Cl)cc2Cl)cc1 | u | u | x | -19% | u | -20 | -33%[38.3 µM] | u | 10% | 4% | 11%
COc1ccc(OC)c(NC(=O)CN(C)CC(=O)Nc2ccccc2Br)c1 | u | 18µM* | -29% | 21%[46.1 µM] | u | -12 | -14% | 8% | -4% | 7% | 6%
NNC(=S)NC1CCS(=O)(=O)C1 (centres undefined) | 4% | 18µM* | -14% | u | 27% | 20 | 29% | 11% | -3% | 12% | 2%
O=[N+]([O-])c1ccccc1/C=C/CN1CCN(Cc2ccc3c(c2)OCO3)CC1 | x | 11µM* | -2% | x | 14% | 19 | -8%[10.4 µM] | 7% | -7% | 0% | 9%
CNC(=O)c1c(C)[nH]c(=S)c(C#N)c1-c1ccco1 | x | 13µM* | -4% | x | 8% | 3 | 3%[10.4 µM] | 15% | 6% | 1% | 13%
O=C(Nc1sc2c(c1C(=O)O)CCC2)c1ccc(F)cc1 | u | 14µM* | 0% | -17%[46.1 µM] | 3% | 31 | u | -14% | -26% | u | u
COc1ccc(C2=NCC(C)n3nc4cc(C(F)(F)F)ccc4c32)cc1 (centres undefined) | x | x | x | x | x | 87 | x | x | x | x | x
CCC1(c2ccccc2)NC(=O)NC1=O (centres undefined) | x | -3% | x | x | x | x | x | x | x | x | x
COc1ccc2c(c1)C(C(Nc1ccc(C)cc1)c1ccc(Cl)cc1)C(=O)N2C (centres undefined) | x | x | x | x | x | 39 | x | x | x | x | x
c1ccc(-c2cc(N3CCCCC3)ncn2)cc1 | -15% | 3% | 27% | u | -12% | 22 | x | x | x | x | x
Cc1cc(O)c(C(=O)/C=C/c2ccc(C(C)C)cc2)c(=O)o1 | x | 14% | 1% | x | -5% | 34 | x | x | x | x | x
CCc1cc2c(cc3c(=O)n(CC(=O)NCCc4ccccc4)ncn32)s1 | x | x | 5% | 2%[46.1 µM] | x | 12 | x | x | x | x | x
Cn1nnc(NC(=S)NC(=O)/C=C/c2ccco2)n1 | 0% | 3.5µM* | -20% | 15%[46.1 µM] | -2% | 71 | -28%[38.3 µM] | -2% | -19% | -20% | -23%
O=C(NCCCNCCCNC(=O)c1ccc(/C=N/O)nc1)c1ccc(/C=N/O)nc1 | x | 4µM* | -15% | x | 14% | 17 | -18%[38.3 µM] | 2% | -9% | -4% | -25%
SMILES | LASV entry inh | Giardia FBPA inh-1 | FMDV inh | Marburg entry inh | HCV inh | HCMV antiviral | Giardia growth | Mammal cell tox | Giardia FBPA inh-2 | Rabbit aldolase | GAPDH coupling
CC1(C)OC2CC3C4CC(F)C5=CC(=O)C=C[C@@]5(C)[C@@]4(F)C(O)C[C@@]3(C)[C@]2(C(=O)CO)O1 (some centres undefined) | x | 0% | 5% | x | x | x | x | x | x | x | x
CC1=NN(C(N)=S)C(=O)C1N=Nc1cccc(C(=O)O)c1 (centres undefined) | -3%[46.1 µM] | u | u | u | 7% | 13 | -15%[38.3 µM] | -2% | -16% | -12% | -8%
Cn1c(=O)c(=O)n(C)c2cc(NC(=O)c3cccc(F)c3)c(Cl)cc21 | -1%[46.1 µM] | x | -18% | 3%[46.1 µM] | x | -19 | x | x | x | x | x
CC(=O)N1CCN(C(=S)NC(=O)c2ccc(S(=O)(=O)N3CCOCC3)cc2)CC1 | 6% | 14µM* | -15% | 3% | 12% | -16 | -7%[10.4 µM] | 3% | 9% | 11% | 5%
CC1=NN(C(N)=S)C(=O)C1N=Nc1ccccc1C(=O)O (centres undefined) | x | 14µM* | 6% | x | 6% | 42 | -14%[10.4 µM] | -9% | 3% | 6% | 9%
COc1ccccc1OCc1ccc(C(=O)Nc2ccccc2)cc1 | x | x | 27% | x | u | -39 | x | x | x | x | x
COc1ccccc1CNC(=O)CCCCn1c(=O)c2ccccc2n(Cc2ccccc2F)c1=O | 6%[46.1 µM] | x | -15% | 21%[46.1 µM] | x | 10 | x | x | x | x | x
O=C(O)c1cc2ncc(CCO)cn2n1 | 22%[46.1 µM] | 16µM* | -20% | -9%[46.1 µM] | 10% | -4 | -16% | -2% | 8% | 5% | 5%
COc1ccc(O)c(CN2CCC3(CC2)c2ccccc2[C@@H](NC(=O)c2cccc(F)c2)[C@@H]3OC)c1 | x | x | 2% | x | x | x | x | x | x | x | x
O=C(CSc1nc(=O)n(CCN2CCOCC2)c2c1CCC2)Nc1ccc(Cl)c(Cl)c1 | 16%[46.1 µM] | x | u | x | x | 46 | x | x | x | x | x

From PubChem BioAssay
